Molecules are shown by their SMILES. Records with an inconclusive call do not appear. Where a call stands in place of a potency, no number is given. A number with no mark means an inactive call. Activity calls are given as the source filed them. The call rests on the fitted dose curve; in most records, active means well fitted cell-killing curve with a large enough effect in the repeat runs; inconclusive means weak or mixed curves, or effect the other way; inactive means flat fitted curve, though single readings scatter.

This assay in a line: cAMP Responsive Elements (CRE) small molecule antagonists, cell-based qHTS assay: qHTS cell viability counter screen (AID 2060913). Further: nearly all actives have a fitted effect of over 40% in size. The conditions noted are these: CRE-bla HEK293T viability, CellTiter-Glo luminescence, 5 h; series mostly up to 92.4 µM. In outline:
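Viability of NKH477-stimulated (0.25 uM final) CRE-bla HEK293T cells is measured by CellTiter-Glo luminescence following 3 hrs compound exposure at 37 C.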
A general note: qHTS replaces the single test concentration by a dilution series.
In the case of `COc1ccc2c(c1)c(CC(=O)OC/C=C(\C)CC/C=C(\C)CCC=C(C)C)c(C)n2C(=O)c1ccc(Cl)cc1`, the Potency entry is “inactive”.

Regarding `CCC(CC)(CC(=O)Nc1cccc(/C=C/c2nc(C3CCC3)cs2)c1)C(=O)O`, the Potency entry was “inactive”.

`Cc1ccccc1N1C(=O)c2cc(S(N)(=O)=O)c(Cl)cc2NC1C` (stereo not given): the Potency entry is “inactive”.

For the compound `CC(=O)Oc1cc2c(s1)CCN(C(C(=O)C1CC1)c1ccccc1F)C2` (stereo not given), the Potency result is “inactive”.

With `COc1ccc(-c2coc3cc(O)ccc3c2=O)cc1`, the Potency entry is “inactive”.

On to `O=C(Nc1cccc(C2=NCCN2)c1)Nc1cccc(C2=NCCN2)c1`, for which the viability change, negative = cytotoxic is 0.0426% [at 18.9 µM].

Consider `CC(C)N=C(N)/N=C(\N)Nc1ccc(Cl)cc1`, for which the Potency entry is “inactive”.

In the case of `FC(F)(F)C(F)(F)C(F)(F)C(F)(F)CCI`, the Potency result is “inactive”.

Regarding `NC(=O)N1c2ccccc2C=Cc2ccccc21`, the Potency entry is “inactive”.

For `CCNC(=O)NCCCOc1cccc(CN2CCCCC2)c1`, the Potency result is “inactive”.

As for `C=C(C)C(=O)OCC(C)C`, the Potency result is “inactive”.

For `C=COC(=O)C(C)(CC)CCC(C)C` (stereo not given), the Potency entry was “inactive”.

As to `CNC(=S)N(C)C`, the Potency entry is “inactive”.

With `OCC1CC2CC1C1CCC(CO)C21` (stereo not given), the Potency result was “inactive”.

Turning to `CC1=CC(=O)/C(=C(/C)O)C(=O)O1`, the Potency entry was “inactive”.

For the compound `OCCN1CCN(CCCN2c3ccccc3C=Cc3ccccc32)CC1`, the Potency result is “inactive”.

For `O=C(O)COc1ccc2ccccc2c1`, the Potency entry was “inactive”.

`CC[C@H](c1ccc(O)cc1)[C@@H](CC)c1ccc(O)cc1`: the Potency entry is “inactive”.

On to `CN1[C@@H]2CC[C@H]1CC(OC(=O)c1c[nH]c3ccccc13)C2` (stereo not given in full), for which the Potency result is “inactive”.

As for `C=CC(=C)CCC=C(C)C`, the Potency entry was “inactive”.

In the case of `CC1=CCCC(C)(C)C12CCC(C)O2` (stereo not given), the Potency entry was “inactive”.

For the compound `O=C(O)c1c2ccccc2cc2ccccc12`, the Potency result was “inactive”.

With `COc1cccc2c1C(=O)c1c(O)c3c(c(O)c1C2=O)C[C@@](O)(C(=O)CO)C[C@@H]3O[C@H]1C[C@H](N)[C@H](O)[C@H](C)O1`, the Potency entry was “inactive”.

Turning to `C=CCOc1c(Br)cc(Br)cc1Br`, the Potency result is “inactive”.

With `CCCCCCCCCCCCCCNCCO`, the Potency entry is “inactive”.

For the compound `O=C(O)c1ccc2c(c1)C(=O)OC2=O`, the Potency entry is “inactive”.

Regarding `COc1ccc(-n2nc(C(F)F)cc2-c2ccc(S(C)=O)cc2)cc1` (stereo not given), the Potency result was “inactive”.

As for `C=C(C)C(=O)O`, the Potency result is “inactive”.

For `Cc1c(C)n(CCN(C)C)c2ccc(C(=O)OCCN(C)C)cc12`, the Potency result is “inactive”.

As for `CC1(C)O[C@@H]2C[C@H]3[C@@H]4C[C@H](F)C5=CC(=O)C=C[C@]5(C)[C@@]4(F)[C@@H](O)C[C@]3(C)[C@]2(C(=O)CO)O1`, the Potency entry is “inactive”.

In the case of `CC1=NN(c2cccc(S(=O)(=O)O)c2)C(=O)C1`, the Potency result is “inactive”.

As to `CCO`, the Potency result is “inactive”.

Regarding `C=C(C)C(=O)OCCC(C)OC(=O)C(=C)C` (stereo not given), the Potency entry is “inactive”.

For the compound `CC(C)CC(=O)CC(C)CC(C)C` (stereo not given), the Potency entry was “inactive”.

Take `COc1ccc(OC)c(Cl)c1`: the Potency result is “inactive”.

For the compound `CCCC(=O)O[C@]1(C(=O)CCl)[C@@H](C)C[C@H]2[C@@H]3CCC4=CC(=O)C=C[C@]4(C)[C@@]3(F)C(=O)C[C@@]21C`, the Potency result is “inactive”.

Consider `NC(=O)[C@@H]1CSSCCC(=O)N[C@@H](CCCCN=C(N)N)C(=O)NCC(=O)N[C@@H](CC(=O)O)C(=O)N[C@@H](Cc2c[nH]c3ccccc23)C(=O)N2CCC[C@H]2C(=O)N1`, for which the Potency entry was “inactive”.

With `CCCCC(CC)COC(=O)c1ccccc1C(=O)O` (stereo not given), the Potency entry is “inactive”.

As to `CC(C)COC(=O)CC(C(=O)OCC(C)C)S(=O)(=O)O` (stereo not given), the Potency entry was “inactive”.

Consider `CC(C)(c1ccc(Oc2ccc(N)cc2)cc1)c1ccc(Oc2ccc(N)cc2)cc1`, for which the Potency result is “inactive”.
